The values below come from PubChem BioAssay (Tox21).

The target of experiment [1] is Cytochrome P450 2C19 (Homo sapiens) (UniProt P33261). Description: Cytochrome P450 Family 2 Subfamily C Member 19 (CYP2C19) small molecule antagonists: luciferase reporter qHTS assay (AID 1671197). Further: nearly all actives have a fitted effect of over 65% in size. Further: potency means the concentration at half of the fitted maximal effect. Summed up:
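Light output is proportional to CYP2C19 activity: proluciferin substrate is converted to luciferin, then detected by a luciferin detection reagent that also stops the 1 h, 37C NADPH-driven reaction. Ketoconazole serves as positive control.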

The target of experiment [2] is Cytochrome P450 2C9 (Homo sapiens) (UniProt P11712). Description: Cytochrome P450 Family 2 Subfamily C Member 9 (CYP2C9) small molecule antagonists: luciferase reporter qHTS assay (AID 1671198). Further: nearly all actives have a fitted effect of over 50% in size. Further: potency means the concentration at half of the fitted maximal effect. Summed up: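 CYP2C9 activity was measured with a P450-Glo proluciferin substrate. Enzyme–substrate mix was held with compound for 10 min at room temperature, then NADPH regeneration solution was added for 1 h at 37C. Luciferin product was read as luminescence.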

Experiment [3] addresses Cytochrome P450 1A2 (Homo sapiens) (UniProt P05177). Description: Cytochrome P450 Family 1 Subfamily A Member 2 (CYP1A2) small molecule antagonists: luciferase reporter qHTS assay (AID 1671199). Further: nearly all actives have a fitted effect of over 50% in size. Further: potency means the concentration at half of the fitted maximal effect. Summed up:
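Luminescence readout (relative luminescence units) after luciferin detection reagent, 20 min RT. Preceded by 1 h room-temperature CYP1A2 reaction with NADPH regeneration solution following 10 min compound preincubation with enzyme and proluciferin substrate. Furafylline positive control.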

For experiment [4], the target named is Voltage-gated inwardly rectifying potassium channel KCNH2 (Homo sapiens) (UniProt Q12809). The experiment in a line: Human Ether-a-go-go-Related Gene (hERG) channel small molecule antagonists: fluorescence cell-based qHTS assay (AID 1671200).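 Further: hERG-expressing U2OS cells given a thallium stimulus after FluxOR II dye loading; series mostly up to about 77 µM; nearly all actives have a fitted effect of over 50% in size.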 Summed up: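 Kinetic two-minute fluorescence traces, sampled at 1 s, were collected following thallium stimulus of U2OS cells (1000 per well) that had been cultured overnight at 37 C and loaded with FluxOR II.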

Experiment [5] concerns the target Cytochrome P450 3A4 (Homo sapiens) (UniProt P08684). The experiment in a line: Cytochrome P450 Family 3 Subfamily A Member 4 (CYP3A4) small molecule antagonists: luciferase reporter qHTS assay (AID 1671201). Further: nearly all actives have a fitted effect of over 50% in size. Further: potency means the concentration at half of the fitted maximal effect. The method in brief: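 Proluciferin-to-luciferin conversion by CYP3A4, NADPH-regenerated, 1 h RT; luminescence read as RLU. Ketoconazole as control.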

“And” between values parts separate entries of the source, which are not always exact repeats. Equal values may be shown once. Results filed as inconclusive are left out. The source holds several records for some structures; these can differ, active in one and inactive in another. The source made the active and inactive calls. The call rests on the fitted dose curve; in most records, active means well fitted curve in the direction sought with a large enough effect in the repeat runs; inconclusive means weak or mixed curves; inactive means no such curve, though single readings can be large; an effect the other way counts as inactive or inconclusive.

Cytochrome P450 2C19 (Homo sapiens), sequence (P33261 whole entry, looked up): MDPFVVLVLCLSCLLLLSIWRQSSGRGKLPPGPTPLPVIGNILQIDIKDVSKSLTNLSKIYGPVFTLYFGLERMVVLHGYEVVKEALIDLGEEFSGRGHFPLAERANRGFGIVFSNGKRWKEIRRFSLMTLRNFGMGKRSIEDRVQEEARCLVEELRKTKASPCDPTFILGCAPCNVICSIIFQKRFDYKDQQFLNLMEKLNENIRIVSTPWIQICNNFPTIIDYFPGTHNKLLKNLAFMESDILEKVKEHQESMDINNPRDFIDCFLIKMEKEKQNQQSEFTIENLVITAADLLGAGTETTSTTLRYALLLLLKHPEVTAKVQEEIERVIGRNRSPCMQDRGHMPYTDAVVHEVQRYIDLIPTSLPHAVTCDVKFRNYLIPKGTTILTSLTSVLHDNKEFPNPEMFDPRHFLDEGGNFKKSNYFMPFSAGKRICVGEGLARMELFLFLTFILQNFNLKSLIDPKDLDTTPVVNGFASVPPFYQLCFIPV
Cytochrome P450 2C9 (Homo sapiens), sequence (P11712 whole entry, looked up): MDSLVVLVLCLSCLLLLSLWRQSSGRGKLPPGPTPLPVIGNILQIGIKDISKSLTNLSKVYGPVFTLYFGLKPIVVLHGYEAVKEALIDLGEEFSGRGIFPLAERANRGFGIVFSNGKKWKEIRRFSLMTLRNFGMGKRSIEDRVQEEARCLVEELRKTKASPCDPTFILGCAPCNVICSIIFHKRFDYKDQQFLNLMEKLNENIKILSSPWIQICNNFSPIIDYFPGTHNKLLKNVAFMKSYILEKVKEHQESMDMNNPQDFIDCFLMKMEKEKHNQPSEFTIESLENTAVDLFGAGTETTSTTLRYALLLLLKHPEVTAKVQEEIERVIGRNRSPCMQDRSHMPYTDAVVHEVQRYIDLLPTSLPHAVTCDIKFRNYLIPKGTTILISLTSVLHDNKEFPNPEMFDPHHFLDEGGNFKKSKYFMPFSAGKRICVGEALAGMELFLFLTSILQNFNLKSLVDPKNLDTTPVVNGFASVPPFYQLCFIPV
Cytochrome P450 3A4 (Homo sapiens), sequence (P08684 whole entry, looked up): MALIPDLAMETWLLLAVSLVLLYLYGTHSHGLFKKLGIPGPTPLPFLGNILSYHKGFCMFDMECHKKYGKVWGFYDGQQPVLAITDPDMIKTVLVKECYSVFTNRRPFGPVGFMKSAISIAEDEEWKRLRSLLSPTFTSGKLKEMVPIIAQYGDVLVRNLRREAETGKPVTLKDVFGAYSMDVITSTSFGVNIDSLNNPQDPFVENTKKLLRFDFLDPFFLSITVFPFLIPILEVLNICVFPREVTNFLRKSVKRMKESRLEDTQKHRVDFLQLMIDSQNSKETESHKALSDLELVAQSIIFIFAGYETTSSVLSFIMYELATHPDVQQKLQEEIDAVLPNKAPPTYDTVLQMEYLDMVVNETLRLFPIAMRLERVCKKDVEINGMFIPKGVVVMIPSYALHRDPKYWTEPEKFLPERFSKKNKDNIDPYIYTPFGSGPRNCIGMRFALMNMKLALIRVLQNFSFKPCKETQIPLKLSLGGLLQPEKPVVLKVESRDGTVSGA
Cytochrome P450 1A2 (Homo sapiens), sequence (P05177 whole entry, looked up): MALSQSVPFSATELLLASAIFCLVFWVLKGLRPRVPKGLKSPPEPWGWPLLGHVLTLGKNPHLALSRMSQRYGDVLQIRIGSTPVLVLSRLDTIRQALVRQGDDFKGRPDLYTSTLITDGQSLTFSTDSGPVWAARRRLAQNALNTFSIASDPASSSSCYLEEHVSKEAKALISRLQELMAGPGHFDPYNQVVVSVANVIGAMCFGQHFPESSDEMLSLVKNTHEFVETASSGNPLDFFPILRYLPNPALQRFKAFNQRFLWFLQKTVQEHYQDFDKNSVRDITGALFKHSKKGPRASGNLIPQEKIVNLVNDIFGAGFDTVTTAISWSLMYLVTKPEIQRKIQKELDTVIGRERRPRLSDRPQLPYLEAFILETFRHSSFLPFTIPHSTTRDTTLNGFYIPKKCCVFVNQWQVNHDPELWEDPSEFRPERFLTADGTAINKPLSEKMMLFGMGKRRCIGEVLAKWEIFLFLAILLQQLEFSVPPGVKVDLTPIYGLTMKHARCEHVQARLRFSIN
Voltage-gated inwardly rectifying potassium channel KCNH2 (Homo sapiens), sequence (Q12809 whole entry, looked up): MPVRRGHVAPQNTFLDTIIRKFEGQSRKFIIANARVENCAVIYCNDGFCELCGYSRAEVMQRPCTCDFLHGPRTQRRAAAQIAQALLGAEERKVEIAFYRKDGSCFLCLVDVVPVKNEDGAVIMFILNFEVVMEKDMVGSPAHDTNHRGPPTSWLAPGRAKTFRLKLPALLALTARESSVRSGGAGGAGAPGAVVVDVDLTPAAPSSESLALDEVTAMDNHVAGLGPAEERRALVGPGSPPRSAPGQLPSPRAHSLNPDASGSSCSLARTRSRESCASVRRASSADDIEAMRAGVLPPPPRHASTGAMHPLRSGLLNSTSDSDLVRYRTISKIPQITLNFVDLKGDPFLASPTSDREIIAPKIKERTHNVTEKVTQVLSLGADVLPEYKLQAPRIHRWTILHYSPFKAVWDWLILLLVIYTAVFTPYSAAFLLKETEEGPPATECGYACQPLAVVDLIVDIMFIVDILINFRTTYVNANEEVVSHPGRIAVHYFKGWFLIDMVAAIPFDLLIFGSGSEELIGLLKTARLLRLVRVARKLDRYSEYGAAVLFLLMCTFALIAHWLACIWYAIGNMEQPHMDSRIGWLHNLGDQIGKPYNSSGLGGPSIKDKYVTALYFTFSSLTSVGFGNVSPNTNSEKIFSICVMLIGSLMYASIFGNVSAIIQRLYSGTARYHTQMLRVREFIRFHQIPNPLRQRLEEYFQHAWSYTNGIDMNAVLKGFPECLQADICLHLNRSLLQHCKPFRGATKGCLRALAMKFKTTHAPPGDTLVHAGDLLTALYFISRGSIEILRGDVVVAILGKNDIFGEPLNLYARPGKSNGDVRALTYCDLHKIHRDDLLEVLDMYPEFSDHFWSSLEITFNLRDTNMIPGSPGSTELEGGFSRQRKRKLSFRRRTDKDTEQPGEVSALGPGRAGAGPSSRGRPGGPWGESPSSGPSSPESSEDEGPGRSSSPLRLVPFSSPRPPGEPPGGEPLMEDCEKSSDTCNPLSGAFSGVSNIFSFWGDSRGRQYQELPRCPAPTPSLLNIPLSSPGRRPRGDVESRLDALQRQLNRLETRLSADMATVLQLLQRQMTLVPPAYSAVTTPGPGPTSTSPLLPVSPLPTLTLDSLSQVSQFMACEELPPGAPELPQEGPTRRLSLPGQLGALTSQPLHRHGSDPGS

Consider `CC(C)=C[C@@H]1[C@@H](C(=O)OCc2coc(Cc3ccccc3)c2)C1(C)C`, for which the Potency in experiment [1] was 10 µM (active) and 4.36 µM (active); in experiment [2], 1.42 µM (active) and 5.49 µM (active); in experiment [3] it was 27.5 µM (active). For the same compound, the Potency entry in experiment [4] and in experiment [5] was “inactive” each time.

Take `Cc1ccc(N)cc1Cl`: the Potency was 7.18 µM (active) and 11.2 µM (active) in experiment [1]; 32.1 µM (active) and 35.6 µM (active) in experiment [2]; 1.28 µM (active) and 1.59 µM (active) in experiment [3]. In addition, the Potency entry in experiment [4] was “inactive”.

For `CN(C)CCO`, the Potency result in experiment [1], in experiment [2], in experiment [3], in experiment [4] and in experiment [5] was “inactive” each time.

As for `Nc1ccc(Br)cc1`, the Potency in experiment [1] is 50.2 µM (active) and 39.9 µM (active); in experiment [2], 35.5 µM (active) and 35.6 µM (active); in experiment [3] it was 44.8 µM (active). Also, the Potency entry in experiment [4] was “inactive”.

For the compound `CC(C#N)CCC#N` (stereo not given), the Potency result in experiment [1], in experiment [2], in experiment [3], in experiment [4] and in experiment [5] was “inactive” in each case.

Regarding `COC(=O)NC(=S)Nc1ccccc1NC(=S)NC(=O)OC`, the Potency was 63.3 µM (active) and 22.4 µM (active) in experiment [1]; 39.9 µM (active) in experiment [2]; 31.7 µM (active) in experiment [3]. Further, in experiment [4], the Potency entry is “inactive”.

As for `CCOP(=S)(OCC)Oc1cnc2ccccc2n1`, the Potency entry in experiment [1] is “inactive and 448 nM (active)”; in experiment [2], “inactive and 1.12 µM (active)”; in experiment [3] it was “inactive and 2.24 µM (active)”; in experiment [5], “inactive and 6.33 µM (active)”. Further, in experiment [4], the Potency entry was “inactive”.

For `O=C(O)c1ccccn1`, the Potency result in experiment [1], in experiment [2], in experiment [3], in experiment [4] and in experiment [5] was “inactive” throughout.

With `CC(C)C#N`, the Potency in experiment [1] was 67.3 µM (active) and inactive. Further, the Potency entry in experiment [2], in experiment [3], in experiment [4] and in experiment [5] was “inactive” throughout.

Turning to `O=c1[nH]c(=O)[nH]c(=O)[nH]1`, the Potency entry in experiment [1], in experiment [2], in experiment [3], in experiment [4] and in experiment [5] was “inactive” throughout.

As for `NCC(O)c1ccc(O)cc1` (stereo not given), the Potency entry in experiment [1], in experiment [2], in experiment [3], in experiment [4] and in experiment [5] was “inactive” each time.

Take `CN(N=O)c1ccccc1`: the Potency result in experiment [1], in experiment [2], in experiment [3], in experiment [4] and in experiment [5] was “inactive” each time.

With `CCNc1nc(NC(C)(C)C)nc(SC)n1`, the Potency in experiment [1] is 17.6 µM (active) and 39.9 µM (active); in experiment [3], 7.01 µM (active) and 7.96 µM (active). Moreover, the Potency entry in experiment [2], in experiment [4] and in experiment [5] was “inactive” in each case.

Take `CC(C)(Cl)Cl`: the Potency in experiment [1] was 40.6 µM (active) and 71 µM (active); in experiment [3], “inactive and 44.8 µM (active)”. The Potency result in experiment [2], in experiment [4] and in experiment [5] was “inactive” each time.

`CC(C)(C)OOC(=O)c1ccccc1`: the Potency result in experiment [1], in experiment [2], in experiment [3], in experiment [4] and in experiment [5] was “inactive” throughout.

With `[N-]=[N+]=[N-]`, the Potency is 24.4 µM (active) and 50.2 µM (active) in experiment [1]; 38.6 µM (active) and 35.6 µM (active) in experiment [2]; 43.3 µM (active) and inactive in experiment [3]. The Potency entry in experiment [4] and in experiment [5] was “inactive” each time.

Regarding `CC(Br)C(=O)O` (stereo not given), the Potency was 45.3 µM (active) in experiment [1] and 36 µM (active) in experiment [2]. The Potency result in experiment [3], in experiment [4] and in experiment [5] was “inactive” each time.

In the case of `CCCN(CCC)c1c([N+](=O)[O-])cc(C(F)(F)F)cc1[N+](=O)[O-]`, the Potency in experiment [1] is 39.8 µM (active) and 35.6 µM (active); in experiment [2] it was 22.4 µM (active); in experiment [3], 20 µM (active). Further, the Potency entry in experiment [4] was “inactive”.

As for `CC(=O)C=C(C)C`, the Potency result in experiment [1], in experiment [2], in experiment [3], in experiment [4] and in experiment [5] was “inactive” in each case.

On to `CCCCCOC(=O)c1ccccc1C(=O)OCCCCC`, for which the Potency is 11.2 µM (active) and 7.96 µM (active) in experiment [1]; 28.2 µM (active) and 7.96 µM (active) in experiment [2]; 17.8 µM (active) and 8.94 µM (active) in experiment [3]. Moreover, the Potency entry in experiment [4] was “inactive”.

With `c1ccc(-c2ccccc2)cc1`, the Potency entry in experiment [1], in experiment [2], in experiment [3], in experiment [4] and in experiment [5] was “inactive” in each case.

Regarding `CCCCCCCCCl`, the Potency entry in experiment [1], in experiment [2], in experiment [3], in experiment [4] and in experiment [5] was “inactive” throughout.

Take `CON(C)C(=O)Nc1ccc(Cl)c(Cl)c1`: the Potency in experiment [1] was 16 µM (active) and 39.9 µM (active); in experiment [2], 40.1 µM (active) and 39.9 µM (active); in experiment [3] it was 1.42 µM (active) and 3.17 µM (active). For the same compound, the Potency result in experiment [4] and in experiment [5] was “inactive” each time.

`CCC[CH2][Sn]([Cl])([Cl])[Cl]`: the Potency in experiment [1] is 40.6 µM (active) and inactive. Besides, the Potency result in experiment [2], in experiment [3], in experiment [4] and in experiment [5] was “inactive” throughout.

`CCCC1COC(Cn2cncn2)(c2ccc(Cl)cc2Cl)O1` (stereo not given): the Potency in experiment [1] was 456 nM (active) and 356 nM (active); in experiment [2] it was 2.04 µM (active) and 2.24 µM (active); in experiment [3] it was 20.4 µM (active) and 31.7 µM (active); in experiment [5], 51.2 nM (active) and 56.4 nM (active). For the same compound, the Potency entry in experiment [4] is “inactive”.

For the compound `ClCc1cccnc1`, the Potency in experiment [1] is 69.8 µM (active) and inactive; in experiment [3], 62.2 µM (active) and inactive. Also, the Potency entry in experiment [2], in experiment [4] and in experiment [5] was “inactive” each time.

Take `CCCCOC(=O)c1ccccc1C(=O)OCCCC`: the Potency in experiment [1] was 5.64 µM (active) and 3.99 µM (active); in experiment [2], 35.6 µM (active); in experiment [3] it was 5.03 µM (active) and 8.94 µM (active). The Potency entry in experiment [4] and in experiment [5] was “inactive” in each case.
